Bioassay records (PubChem BioAssay)
BAZ2B inh = inhibitors of human BAZ2B bromodomain | Potency, µM (highest dose often 114 µM), inactives show at the highest dose activity change, negative = inhibition, usual class: inhibitors | AID 504333 | AlphaScreen BAZ2B-H3K14Ac peptide displacement | Q9UIF8 | 4.4% of 360,000 active; also: potency is read from the fitted curve at half-maximal effect; % is scaled to controls: 0 for no effect and ±100 for the full control effect; nearly all actives have a fitted effect of over 60% in size
Target sequence (Q9UIF8 whole entry, looked up): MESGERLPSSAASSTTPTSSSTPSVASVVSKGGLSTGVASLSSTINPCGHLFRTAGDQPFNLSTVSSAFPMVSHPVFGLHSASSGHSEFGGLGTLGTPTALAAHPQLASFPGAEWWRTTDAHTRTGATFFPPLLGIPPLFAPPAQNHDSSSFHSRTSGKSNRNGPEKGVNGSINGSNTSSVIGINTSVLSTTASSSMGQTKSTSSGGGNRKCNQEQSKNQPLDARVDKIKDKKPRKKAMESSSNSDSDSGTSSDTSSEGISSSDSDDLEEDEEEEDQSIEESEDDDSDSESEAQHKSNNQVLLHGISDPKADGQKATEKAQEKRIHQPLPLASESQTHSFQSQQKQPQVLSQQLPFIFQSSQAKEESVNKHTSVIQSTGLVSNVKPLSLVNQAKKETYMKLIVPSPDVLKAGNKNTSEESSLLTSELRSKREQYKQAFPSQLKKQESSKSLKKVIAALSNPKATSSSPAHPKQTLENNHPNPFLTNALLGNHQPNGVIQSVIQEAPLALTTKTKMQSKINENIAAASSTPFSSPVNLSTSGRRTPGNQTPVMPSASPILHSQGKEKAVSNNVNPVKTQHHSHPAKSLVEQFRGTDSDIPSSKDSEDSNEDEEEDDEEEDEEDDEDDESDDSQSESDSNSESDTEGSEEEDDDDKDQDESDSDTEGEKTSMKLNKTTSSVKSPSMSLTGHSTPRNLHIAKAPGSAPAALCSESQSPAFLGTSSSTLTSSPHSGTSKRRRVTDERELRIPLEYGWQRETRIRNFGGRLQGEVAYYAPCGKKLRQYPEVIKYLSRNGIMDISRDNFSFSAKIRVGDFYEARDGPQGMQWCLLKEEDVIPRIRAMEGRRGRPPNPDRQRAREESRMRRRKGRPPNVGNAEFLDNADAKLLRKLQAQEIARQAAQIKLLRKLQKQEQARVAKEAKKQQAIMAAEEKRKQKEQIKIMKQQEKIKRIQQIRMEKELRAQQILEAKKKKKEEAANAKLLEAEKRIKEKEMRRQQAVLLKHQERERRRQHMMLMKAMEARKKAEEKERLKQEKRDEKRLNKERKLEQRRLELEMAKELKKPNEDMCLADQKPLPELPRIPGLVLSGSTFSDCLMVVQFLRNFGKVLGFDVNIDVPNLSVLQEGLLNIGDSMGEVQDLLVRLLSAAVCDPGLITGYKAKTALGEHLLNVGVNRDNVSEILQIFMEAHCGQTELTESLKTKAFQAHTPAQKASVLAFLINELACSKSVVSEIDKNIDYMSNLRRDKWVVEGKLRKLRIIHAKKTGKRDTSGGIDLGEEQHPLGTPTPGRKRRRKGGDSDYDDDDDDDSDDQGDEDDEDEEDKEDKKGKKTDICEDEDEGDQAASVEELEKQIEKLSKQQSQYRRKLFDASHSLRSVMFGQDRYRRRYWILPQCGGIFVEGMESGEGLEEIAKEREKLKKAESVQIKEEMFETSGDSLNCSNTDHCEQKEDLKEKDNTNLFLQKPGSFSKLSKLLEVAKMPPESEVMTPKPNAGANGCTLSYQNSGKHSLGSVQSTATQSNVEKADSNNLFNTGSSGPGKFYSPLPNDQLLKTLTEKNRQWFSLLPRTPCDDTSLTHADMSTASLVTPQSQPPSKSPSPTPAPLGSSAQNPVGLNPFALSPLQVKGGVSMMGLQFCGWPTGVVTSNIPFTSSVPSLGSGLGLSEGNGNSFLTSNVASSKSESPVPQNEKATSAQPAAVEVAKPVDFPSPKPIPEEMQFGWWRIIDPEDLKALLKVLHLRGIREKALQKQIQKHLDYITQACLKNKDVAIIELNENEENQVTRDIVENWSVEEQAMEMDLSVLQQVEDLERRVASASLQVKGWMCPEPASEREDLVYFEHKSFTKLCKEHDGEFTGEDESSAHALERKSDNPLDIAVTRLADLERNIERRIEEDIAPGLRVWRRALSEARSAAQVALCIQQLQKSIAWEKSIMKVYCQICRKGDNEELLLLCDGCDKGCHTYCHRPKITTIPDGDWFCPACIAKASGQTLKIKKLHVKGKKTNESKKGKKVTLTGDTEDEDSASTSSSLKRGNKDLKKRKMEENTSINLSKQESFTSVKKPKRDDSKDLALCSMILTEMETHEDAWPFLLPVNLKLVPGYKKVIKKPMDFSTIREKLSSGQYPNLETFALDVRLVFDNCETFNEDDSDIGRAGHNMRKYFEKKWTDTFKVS
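Compounds, titrated to a top concentration of 110 uM, were incubated 30 min at room temperature with preformed BAZ2B/acetyl-K14 H3 peptide complex (50 nM each). Proximity signal was measured by AlphaScreen after 20 min with beads.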
HP1b binding inh = HP1-beta chromodomain-methylated histone interaction inhibition | AlphaScreen HP1-beta / biotin-H3K9me3 peptide binding | Potency, µM (top dose mostly 114 µM), for the others: at the highest dose activity change, negative = inhibition, usual class: inhibitors | 0.56% of 390,000 active | AID 540317; also: potency is read from the fitted curve at half-maximal effect; nearly all actives have a fitted effect of over 70% in size
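HP1-beta protein (50 nM final) preincubated 30 min at room temperature with biotinylated H3(1-18)K9me3 peptide (50 nM) in PBS pH 7.4, 0.01% Tween-20, then compound added for 30 min. AlphaScreen streptavidin donor/nickel chelate acceptor beads (10 ug/mL final), 30 min dark, luminescence read.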
Six1-Eya2 inh = blocks human Six1 binding to Eya2. Q15475+O00167. AlphaScreen GST-Six1/His-Eya2 binding, biochemical; active compounds read low. AID 651725. 0.56% of 360,000 active. activity change, % (no concentration beside the values); in the data active = activity change below about -65%; inconclusive = mostly about -30% to -63%; also: % is scaled to controls: 0 for no effect and ±100 for the full control effect
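Six1/Eya2 binding was read as AlphaScreen signal after compounds were pinned into GST-Six1 plus His-tagged Eya2 (5X stock 250/500 nM) in pH 8.0 Tris/NaCl/TCEP buffer, beads added, then incubated 1 h, 37 C, dark.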
JMJD2A Tudor = inhibitors of human JMJD2A Tudor domain; 4.4% of 390,000 active; AlphaScreen JMJD2A-Tudor / H3K4me3 peptide binding; Potency, µM (doses to about 114 µM), for the others: at the highest dose activity change, negative = inhibition, hits mostly inhibitors; O75164; AID 504339; also: potency is read from the fitted curve at half-maximal effect; % is scaled to controls: 0 for no effect and ±100 for the full control effect; nearly all actives have a fitted effect of over 50% in size
CtBP-E1A inh = inhibitors of CtBP/E1A interaction; AlphaScreen GST-E1A/His-CtBP binding, 1536-well; active compounds read low; activity change, % (test concentration not listed); 0.49% of 340,000 active; AID 651724; in the data active = activity change below about -65%; inconclusive = mostly about -30% to -63%; also: % is scaled to controls: 0 for no effect and ±100 for the full control effect
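Steps: dispense buffer (Tris pH 8.0, NaCl 300 mM, TCEP 1 mM, BSA, Tween 20); add 5X protein mix (GST-E1A, His-CtBP, 125 nM each); pin 23 nL compound; 2 h at 37 °C, dark; add 5X beads (50 ug/mL); 1 h; read.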
G9a block = inhibitors of human histone lysine methyltransferase G9a; Potency, µM (doses to about 102 µM), for inactives: at the top dose activity, negative = inhibition, usual class: inhibitors; Q96KQ7; 8.8% of 350,000 active; AID 504332; G9a H3K9 monomethylation, AlphaScreen, 2 h; also: potency is read from the fitted curve at half-maximal effect; % is scaled to controls: 0 for no effect and ±100 for the full control effect; nearly all actives have a fitted effect of over 75% in size
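AlphaScreen detection with an anti-monomethyl H3K9 antibody quantified product after a 2 h room-temperature reaction containing 500 nM biotinylated H3K9 peptide, 20 µM SAM and 20 nM enzyme, which had been preincubated 15 min with compound.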
* hit, by the source's call; ? = inconclusive; nt = not tested or not shown; ! = not active in a repeat; [ ] = dose if it differs, or a comment. Most compounds without a hit are left out; they make up all but 10% or so of the library. Unless noted, calls follow the shape of the dose curve; as a rule, active = well fitted inhibition curve with a large enough effect; inconclusive = small, poorly fitted or top-dose-only effect; inactive = no such curve, though single readings can be large or run the other way.

SMILES | BAZ2B inh | HP1b binding inh | Six1-Eya2 inh | JMJD2A Tudor | CtBP-E1A inh | G9a block
CCOC(=O)c1c(C)n(Cc2ccccc2)c2ccc(O)cc12 | ? | 1% | -6 | ? | -10 | 32µM*
O=C(COc1ccc(Cl)cc1)N1CCN(Cc2ccccc2)CC1 | -5% | 21% | -1 | -5% | 9 | 5%[59 µM]
COCCCOc1ccnc(CS(=O)c2nc3ccccc3[nH]2)c1C (configuration not stated) | ? | 22µM* | -7 | 35µM* | -6 | 13µM*
Oc1ccc2c3c1O[C@H]1[C@@H](O)CC[C@]4(O)[C@H](C2)N(CC2CCC2)CC[C@@]314 | nt | nt | nt | nt | nt | 21%[21.5 µM]
CN1c2ccccc2C(NCCCCCCC(=O)O)c2ccc(Cl)cc2S1(=O)=O (configuration not stated) | nt | nt | nt | nt | nt | -2%[12.7 µM]
COC(=O)N1CCN(C(=O)Cc2ccc(Cl)c(Cl)c2)C(CN2CCCC2)C1 (configuration not stated) | -8% | nt | nt | nt | nt | 35µM*!
Cc1ccnc(NS(=O)(=O)c2ccc(N=Cc3c(O)n(C)c(=O)n(C)c3=O)cc2)n1 | ? | 21% | -1 | -8%[57.1 µM] | -5 | 45µM*
CC1C(=O)OC2O[C@]3(C)CC[C@H]4C(C)CCC1[C@]24OO3 (some centres not stated) | nt | nt | nt | nt | nt | 6%[2.33 µM]
Cc1ccc(-c2nc(N3CCOCC3)s[n+]2-c2ccccc2)cc1 | ? | ? | -1 | 8.9µM* | -19 | 0.89µM*
c1cncc(C2Nc3cccc4cccc(c34)N2)c1 | ? | ? | -4 | ? | 1 | 11µM*!
Cc1ncsc1CCOC(=O)c1ccc([N+](=O)[O-])cc1 | ? | -33% | -7 | ? | -6 | ?
C/C=C1/C[C@@H](C)[C@@](C)(O)C(=O)OCC2=CCN3CC[C@@H](OC1=O)[C@@H]23 | nt | 22% | nt | -19% | nt | nt
Cc1ccc(N2C(=O)NC(=O)/C(=C\C=C\c3ccco3)C2=O)cc1 | -33% | 14% | -5 | -24% | 8 | 35µM*
CCn1c(O)c(C(c2ccccn2)c2c(O)n(CC)c(=S)[nH]c2=O)c(=O)[nH]c1=S | 32µM* | 21% | -8 | 4µM* | -13 | ?
CCCCC(=O)N/N=C/c1c(O)n(CCc2ccc(OC)c(OC)c2)c(=O)[nH]c1=O | 50µM* | 28% | 5 | 0% | -8 | ?
COc1cc(-c2ccc(N)c(OC)c2)ccc1N | 50µM* | ? | 0 | ? | -18 | 0%[0.501 µM]
CN1C(=O)C(=Cc2cn(CC#N)c3ccccc23)C(=O)N(C)C1=O | -5% | 29% | 8 | -18% | 5 | -17%
CCOC(=O)C1CCN(/C=C2/C(=O)NC(=O)N(Cc3ccco3)C2=O)CC1 | ? | -13% | -28 | ? | -3 | ?
Clc1ccc(COC(Cn2ccnc2)c2ccc(Cl)cc2Cl)cc1 (configuration not stated) | 25µM* | -20% | 0 | ? | -12 | -28%[2.33 µM]
C=CCn1c(O)c(/C=N/NC(=O)CCCC)c(=O)[nH]c1=S | ? | 18% | ? | 79µM* | 9 | 102%[59 µM]
COc1ccccc1CNC(=O)C(NS(=O)(=O)c1ccc2c(c1)oc(=O)n2C)C(C)C (configuration not stated) | -2% | 46% | 0 | -6% | 0 | -3%
COc1ccc2c(c1)CCc1c(C(=O)Nc3c(C)nn(Cc4ccccc4C)c3C)noc1-2 | -13% | 9% | nt | -23% | nt | ?
O=C1NC(=O)N(c2ccc3c(c2)OCO3)C(=O)/C1=C/c1ccsc1 | -6% | 36% | 6 | -5% | -6 | ?
O=C(NCc1ccc(Cl)cc1)C1CCCN(C(=O)c2cnn(-c3ccc(F)cc3)c2-n2cccc2)C1 (configuration not stated) | -26% | 18% | nt | -37% | nt | ?
CC(C)NC(=O)N1CC[C@@]2(CCCNC2)C1 | nt | nt | nt | nt | nt | -14%[12.7 µM]
SMILES | BAZ2B inh | HP1b binding inh | Six1-Eya2 inh | JMJD2A Tudor | CtBP-E1A inh | G9a block
O=c1[nH]c(=O)n(Cc2ccccc2)c(O)c1/C=N/NCCO | 50µM* | 36% | ? | 56µM* | -6 | 50µM*
CCC(=NCc1ccco1)c1c(O)n(C2CCCCC2)c(=O)[nH]c1=O | ? | -1% | -11 | -31% | -5 | ?
CC(=O)OC1CC2C(C)(C)C(O)C=C[C@@]2(C)C2CC[C@]3(C)C(=CC(=O)OC3c3ccoc3)[C@]12C (some centres not stated) | nt | nt | nt | nt | nt | -19%[2.33 µM]
C=CCSc1nnc(NC(=O)c2ccc(Cl)nc2)s1 | -26% | 73% | 3 | -1% | 0 | -50%[12.7 µM]
COc1cc(OC)c(OC)cc1CN1CCN(C(=O)Cc2ccccc2)CC1 | ? | ? | -2 | 18µM* | 2 | 7.9µM*
COC(=O)C1=C(c2cc3ccccc3o2)C[C@@H]2CC[C@H]1N2C(=O)NCCNC(C)=O | nt | 29% | -3 | -4% | 4 | nt
CCCCC(=O)N/N=C/c1c(O)n(CC)c(=S)[nH]c1=O | ? | 55% | -78* | ? | 0 | -11%[59 µM]
O=C(/C=C/c1ccc(Cl)cc1)N[C@@]12CCC(=O)[C@@H]3Oc4c(O)ccc5c4[C@@]31CCN(CC1CC1)C2C5 | nt | nt | nt | nt | nt | 16%[59 µM]
CCC(C)N1CCN(C(=O)COc2ccc3ccccc3c2)CC1 (configuration not stated) | 18µM* | 50µM* | -3 | 2.8µM* | 0 | 1.8µM*
CC(C)[C@]1(O)[C@@H](OC(=O)c2ccc[nH]2)[C@@]2(O)[C@@]3(C)C[C@]4(O)O[C@@]5([C@H](O)[C@@H](C)CC[C@]35O)[C@@]2(O)C41C | nt | 29% | nt | -12% | nt | 39%[59 µM]
Nc1nc(N)nc(NC2CC2)n1 | nt | nt | nt | nt | nt | 5%[12.7 µM]
COc1ccc(CC(=O)Nc2ccc(C#N)c(Cl)c2)cc1S(=O)(=O)N1CCOCC1 | ? | 18% | -24 | -10% | -10 | 40µM*
COC(=O)C(O)(c1ccc(NC(=S)NC(=O)c2ccc(Cl)cc2Cl)c(C)c1)C(F)(F)F (configuration not stated) | -35% | -20% | -13 | 79µM* | -13 | 1%[59 µM]
CN(C)c1ccc(CN2CC=C(c3ccc(F)cc3)CC2)cc1 | 50µM* | -38% | ? | 50µM* | ? | ?
COc1ccc(CCNCc2ccc(SC)cc2)cc1 | -3% | 2% | -17 | -11% | -13 | nt
COc1ccc(NC(=O)CN2C(=O)CN=C(c3ccccc3)c3ccccc32)c(OC)c1 | ? | ? | nt | -28% | nt | -2%[59 µM]
O=c1c2ccccc2nc(CN2CCOCC2)n1-c1ccccc1F | -15% | 46% | 5 | -15%[57.1 µM] | 10 | ?
CN[C@H](C)[C@H](O)c1ccccc1 | -7% | 18% | -2 | -19% | 5 | 1%[59 µM]
CN1C[C@H](C(=O)N[C@]2(C)O[C@@]3(O)[C@@H]4CCCN4C(=O)[C@H](Cc4ccccc4)N3C2=O)C=C2c3cccc4[nH]cc(c34)C[C@H]21 | nt | nt | nt | nt | nt | 13µM*
